Measurements reported in the supplement of paper PMC11732987, “Enantioselective OTUD7B fragment discovery through chemoproteomics screening and high-throughput optimisation” (Communications Chemistry, 2025).

Tests used:
Test in all cases: log2 ratio of Biotin-Ahx-Ub-VS probe labelling (fragment/DMSO); higher = less target engagement (more negative = stronger competition), active = hit call of the paper (q ≤ 0.05, log2 ratio ≤ -1)
Conditions in all cases: compound concentration: 200 uM; treatment time: 3 h
USP19 = molecular target: T1, USP19 (UniProt O94966)
T1 sequence (whole entry): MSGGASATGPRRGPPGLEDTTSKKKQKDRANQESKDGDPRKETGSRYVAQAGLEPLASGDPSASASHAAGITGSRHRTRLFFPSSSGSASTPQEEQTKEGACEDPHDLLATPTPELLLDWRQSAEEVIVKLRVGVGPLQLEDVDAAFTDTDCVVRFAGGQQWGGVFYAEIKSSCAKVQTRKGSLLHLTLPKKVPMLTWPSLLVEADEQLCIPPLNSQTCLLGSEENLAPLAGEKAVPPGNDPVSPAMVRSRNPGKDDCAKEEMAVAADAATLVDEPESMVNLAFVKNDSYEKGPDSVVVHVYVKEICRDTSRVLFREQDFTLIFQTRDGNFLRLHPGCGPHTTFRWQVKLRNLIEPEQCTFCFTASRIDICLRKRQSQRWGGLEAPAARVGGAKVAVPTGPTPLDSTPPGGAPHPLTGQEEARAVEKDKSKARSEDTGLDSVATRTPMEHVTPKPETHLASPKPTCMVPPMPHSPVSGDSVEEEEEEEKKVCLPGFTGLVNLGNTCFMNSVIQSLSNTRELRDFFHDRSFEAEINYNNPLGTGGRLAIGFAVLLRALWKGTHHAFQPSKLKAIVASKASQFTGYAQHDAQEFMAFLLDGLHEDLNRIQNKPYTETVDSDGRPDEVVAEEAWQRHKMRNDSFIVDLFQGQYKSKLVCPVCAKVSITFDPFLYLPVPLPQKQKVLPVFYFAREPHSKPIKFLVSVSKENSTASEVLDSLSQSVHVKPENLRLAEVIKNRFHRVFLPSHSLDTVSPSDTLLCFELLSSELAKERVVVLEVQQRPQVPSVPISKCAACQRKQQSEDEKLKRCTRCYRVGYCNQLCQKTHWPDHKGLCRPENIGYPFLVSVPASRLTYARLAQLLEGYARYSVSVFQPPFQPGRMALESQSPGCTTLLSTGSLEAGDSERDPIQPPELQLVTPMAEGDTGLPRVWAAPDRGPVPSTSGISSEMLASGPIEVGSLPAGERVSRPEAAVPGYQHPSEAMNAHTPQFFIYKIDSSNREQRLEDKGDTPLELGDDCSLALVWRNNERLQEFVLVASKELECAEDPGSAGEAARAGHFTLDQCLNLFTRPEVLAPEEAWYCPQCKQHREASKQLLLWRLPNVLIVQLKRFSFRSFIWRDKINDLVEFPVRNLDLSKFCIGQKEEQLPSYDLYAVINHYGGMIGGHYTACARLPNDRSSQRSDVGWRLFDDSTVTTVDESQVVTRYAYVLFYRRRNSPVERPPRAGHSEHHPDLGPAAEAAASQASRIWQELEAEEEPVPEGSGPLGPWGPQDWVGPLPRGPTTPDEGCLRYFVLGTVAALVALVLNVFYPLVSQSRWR
Procedure, shortened: (§1)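 Each value is an average log2 ratio of fragment to vehicle, tested by unpaired t-test. The underlying Spectronaut label-free quantities were global-median-normalised, and only proteins with ≥2 unique peptides were included. Triplicate HEK293T lysate samples (495 µg) were exposed to fragment at 200 µM or vehicle for 3 h, then to Biotin-Ahx-Ub-VS at 0.5 µM final for 1 h, before NeutrAvidin enrichment of labelled DUBs, LysC and trypsin digestion, and diaPASEF LC-MS/MS.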

USP22 = molecular target: T2, USP22 (UniProt Q9UPT9)
T2 sequence (whole entry): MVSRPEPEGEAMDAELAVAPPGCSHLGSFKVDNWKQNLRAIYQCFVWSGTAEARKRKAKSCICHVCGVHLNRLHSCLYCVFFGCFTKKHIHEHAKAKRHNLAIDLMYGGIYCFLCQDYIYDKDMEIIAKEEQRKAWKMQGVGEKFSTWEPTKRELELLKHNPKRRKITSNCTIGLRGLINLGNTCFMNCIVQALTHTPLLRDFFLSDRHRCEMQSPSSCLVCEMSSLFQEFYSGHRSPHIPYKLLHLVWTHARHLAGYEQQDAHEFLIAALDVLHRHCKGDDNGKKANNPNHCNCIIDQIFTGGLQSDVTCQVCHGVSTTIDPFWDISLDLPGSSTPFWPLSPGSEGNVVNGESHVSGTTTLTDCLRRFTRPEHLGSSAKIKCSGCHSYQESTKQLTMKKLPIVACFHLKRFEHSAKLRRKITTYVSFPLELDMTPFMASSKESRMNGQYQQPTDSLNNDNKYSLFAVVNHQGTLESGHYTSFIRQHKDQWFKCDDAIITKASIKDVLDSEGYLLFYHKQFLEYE
Procedure, shortened: as §1

USP24 = USP24 (UniProt Q9UPU5)
Sequence of USP24 (Q9UPU5 whole entry): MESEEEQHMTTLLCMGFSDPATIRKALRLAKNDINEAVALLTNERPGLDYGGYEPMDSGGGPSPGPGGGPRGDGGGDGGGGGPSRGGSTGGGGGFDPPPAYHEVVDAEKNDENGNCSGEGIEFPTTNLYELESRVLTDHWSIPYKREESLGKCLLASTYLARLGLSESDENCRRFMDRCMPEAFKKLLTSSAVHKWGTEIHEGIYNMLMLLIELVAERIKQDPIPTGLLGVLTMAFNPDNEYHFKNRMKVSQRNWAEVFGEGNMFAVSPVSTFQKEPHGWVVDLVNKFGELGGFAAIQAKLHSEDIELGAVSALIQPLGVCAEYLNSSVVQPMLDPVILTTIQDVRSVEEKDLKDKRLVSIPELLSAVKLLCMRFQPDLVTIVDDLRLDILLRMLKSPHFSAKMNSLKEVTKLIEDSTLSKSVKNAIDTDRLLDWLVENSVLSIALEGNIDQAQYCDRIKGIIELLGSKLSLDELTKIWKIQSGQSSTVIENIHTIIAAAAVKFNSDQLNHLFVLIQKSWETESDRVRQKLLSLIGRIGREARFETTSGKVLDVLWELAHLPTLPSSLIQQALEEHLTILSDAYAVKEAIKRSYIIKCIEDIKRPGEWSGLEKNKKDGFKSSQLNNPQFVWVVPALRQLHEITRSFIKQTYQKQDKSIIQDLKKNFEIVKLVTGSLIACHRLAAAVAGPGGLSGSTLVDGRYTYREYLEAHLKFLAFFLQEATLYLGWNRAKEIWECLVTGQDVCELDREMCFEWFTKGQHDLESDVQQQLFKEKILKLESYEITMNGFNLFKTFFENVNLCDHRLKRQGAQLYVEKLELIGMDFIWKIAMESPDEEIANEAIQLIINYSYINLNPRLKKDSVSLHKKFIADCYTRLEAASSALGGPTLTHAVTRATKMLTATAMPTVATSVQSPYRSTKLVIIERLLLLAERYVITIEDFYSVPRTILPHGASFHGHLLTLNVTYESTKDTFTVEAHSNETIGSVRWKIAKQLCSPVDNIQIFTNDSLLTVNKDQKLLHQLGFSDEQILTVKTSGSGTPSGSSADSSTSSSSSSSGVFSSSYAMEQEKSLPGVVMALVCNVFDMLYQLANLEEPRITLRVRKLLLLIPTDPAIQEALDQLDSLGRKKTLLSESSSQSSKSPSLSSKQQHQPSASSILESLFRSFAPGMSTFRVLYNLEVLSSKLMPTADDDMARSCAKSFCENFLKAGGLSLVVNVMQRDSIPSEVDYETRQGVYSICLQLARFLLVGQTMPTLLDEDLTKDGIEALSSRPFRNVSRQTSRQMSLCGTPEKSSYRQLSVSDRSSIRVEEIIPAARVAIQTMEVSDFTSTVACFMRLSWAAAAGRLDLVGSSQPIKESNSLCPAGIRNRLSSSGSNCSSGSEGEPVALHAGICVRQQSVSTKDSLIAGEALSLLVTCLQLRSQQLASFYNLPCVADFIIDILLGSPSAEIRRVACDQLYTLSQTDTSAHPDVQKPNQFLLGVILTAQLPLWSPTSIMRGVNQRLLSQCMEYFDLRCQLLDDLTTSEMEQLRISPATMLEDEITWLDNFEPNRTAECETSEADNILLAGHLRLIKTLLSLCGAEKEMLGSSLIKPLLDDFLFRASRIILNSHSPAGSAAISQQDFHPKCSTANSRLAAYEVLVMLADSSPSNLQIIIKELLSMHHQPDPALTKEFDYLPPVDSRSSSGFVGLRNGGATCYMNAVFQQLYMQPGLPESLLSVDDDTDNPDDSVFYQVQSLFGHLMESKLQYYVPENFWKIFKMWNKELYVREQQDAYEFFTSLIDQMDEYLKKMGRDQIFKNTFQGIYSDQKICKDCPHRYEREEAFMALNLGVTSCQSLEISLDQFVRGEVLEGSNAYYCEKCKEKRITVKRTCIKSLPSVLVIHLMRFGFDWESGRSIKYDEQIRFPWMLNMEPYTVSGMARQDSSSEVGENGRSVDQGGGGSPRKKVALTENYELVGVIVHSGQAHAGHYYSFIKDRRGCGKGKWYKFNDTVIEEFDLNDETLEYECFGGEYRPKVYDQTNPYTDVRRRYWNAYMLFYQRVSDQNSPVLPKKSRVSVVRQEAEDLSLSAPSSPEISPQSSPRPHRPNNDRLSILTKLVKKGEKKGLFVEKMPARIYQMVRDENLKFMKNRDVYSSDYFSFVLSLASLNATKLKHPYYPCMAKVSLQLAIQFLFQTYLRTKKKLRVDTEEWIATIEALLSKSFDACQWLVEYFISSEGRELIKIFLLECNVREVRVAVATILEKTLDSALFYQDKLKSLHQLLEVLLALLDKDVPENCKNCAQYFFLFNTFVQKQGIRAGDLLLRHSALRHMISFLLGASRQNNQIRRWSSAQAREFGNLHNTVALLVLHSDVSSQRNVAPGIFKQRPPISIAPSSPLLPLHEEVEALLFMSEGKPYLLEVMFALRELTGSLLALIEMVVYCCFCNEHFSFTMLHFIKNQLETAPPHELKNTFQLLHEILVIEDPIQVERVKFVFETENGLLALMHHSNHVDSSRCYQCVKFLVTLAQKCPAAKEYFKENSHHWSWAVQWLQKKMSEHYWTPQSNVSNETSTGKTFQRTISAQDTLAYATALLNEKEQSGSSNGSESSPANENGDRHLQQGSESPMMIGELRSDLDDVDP
Procedure, shortened: as §1

USP25 = molecular target: T3, USP25 (UniProt Q9UHP3)
T3 sequence (whole entry): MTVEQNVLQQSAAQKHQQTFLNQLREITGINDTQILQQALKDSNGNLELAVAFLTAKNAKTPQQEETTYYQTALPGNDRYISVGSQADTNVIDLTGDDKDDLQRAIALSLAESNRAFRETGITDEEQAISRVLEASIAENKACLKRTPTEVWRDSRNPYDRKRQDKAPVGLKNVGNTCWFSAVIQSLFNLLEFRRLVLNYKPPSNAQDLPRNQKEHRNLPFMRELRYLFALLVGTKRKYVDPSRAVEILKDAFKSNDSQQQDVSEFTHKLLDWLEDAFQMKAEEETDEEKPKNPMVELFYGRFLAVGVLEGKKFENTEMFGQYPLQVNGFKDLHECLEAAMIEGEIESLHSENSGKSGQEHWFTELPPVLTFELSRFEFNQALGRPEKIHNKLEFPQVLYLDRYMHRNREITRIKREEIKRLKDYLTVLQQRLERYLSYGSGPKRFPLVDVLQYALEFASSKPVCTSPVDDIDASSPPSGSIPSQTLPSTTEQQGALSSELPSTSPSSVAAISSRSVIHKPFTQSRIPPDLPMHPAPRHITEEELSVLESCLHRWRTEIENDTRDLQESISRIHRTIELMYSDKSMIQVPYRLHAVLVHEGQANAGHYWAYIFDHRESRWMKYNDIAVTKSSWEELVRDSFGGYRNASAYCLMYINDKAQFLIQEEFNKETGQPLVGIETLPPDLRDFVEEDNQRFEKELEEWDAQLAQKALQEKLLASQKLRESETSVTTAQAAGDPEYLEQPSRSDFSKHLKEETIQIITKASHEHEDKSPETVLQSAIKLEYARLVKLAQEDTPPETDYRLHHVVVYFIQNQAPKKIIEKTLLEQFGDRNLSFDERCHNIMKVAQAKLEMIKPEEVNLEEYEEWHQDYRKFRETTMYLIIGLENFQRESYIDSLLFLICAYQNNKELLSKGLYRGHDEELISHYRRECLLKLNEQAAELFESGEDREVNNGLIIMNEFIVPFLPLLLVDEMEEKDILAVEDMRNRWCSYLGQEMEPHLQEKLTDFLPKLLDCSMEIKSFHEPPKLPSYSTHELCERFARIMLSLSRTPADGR
Procedure, shortened: as §1

USP28 = molecular target: T4, USP28 (UniProt Q96RU2)
T4 sequence (whole entry): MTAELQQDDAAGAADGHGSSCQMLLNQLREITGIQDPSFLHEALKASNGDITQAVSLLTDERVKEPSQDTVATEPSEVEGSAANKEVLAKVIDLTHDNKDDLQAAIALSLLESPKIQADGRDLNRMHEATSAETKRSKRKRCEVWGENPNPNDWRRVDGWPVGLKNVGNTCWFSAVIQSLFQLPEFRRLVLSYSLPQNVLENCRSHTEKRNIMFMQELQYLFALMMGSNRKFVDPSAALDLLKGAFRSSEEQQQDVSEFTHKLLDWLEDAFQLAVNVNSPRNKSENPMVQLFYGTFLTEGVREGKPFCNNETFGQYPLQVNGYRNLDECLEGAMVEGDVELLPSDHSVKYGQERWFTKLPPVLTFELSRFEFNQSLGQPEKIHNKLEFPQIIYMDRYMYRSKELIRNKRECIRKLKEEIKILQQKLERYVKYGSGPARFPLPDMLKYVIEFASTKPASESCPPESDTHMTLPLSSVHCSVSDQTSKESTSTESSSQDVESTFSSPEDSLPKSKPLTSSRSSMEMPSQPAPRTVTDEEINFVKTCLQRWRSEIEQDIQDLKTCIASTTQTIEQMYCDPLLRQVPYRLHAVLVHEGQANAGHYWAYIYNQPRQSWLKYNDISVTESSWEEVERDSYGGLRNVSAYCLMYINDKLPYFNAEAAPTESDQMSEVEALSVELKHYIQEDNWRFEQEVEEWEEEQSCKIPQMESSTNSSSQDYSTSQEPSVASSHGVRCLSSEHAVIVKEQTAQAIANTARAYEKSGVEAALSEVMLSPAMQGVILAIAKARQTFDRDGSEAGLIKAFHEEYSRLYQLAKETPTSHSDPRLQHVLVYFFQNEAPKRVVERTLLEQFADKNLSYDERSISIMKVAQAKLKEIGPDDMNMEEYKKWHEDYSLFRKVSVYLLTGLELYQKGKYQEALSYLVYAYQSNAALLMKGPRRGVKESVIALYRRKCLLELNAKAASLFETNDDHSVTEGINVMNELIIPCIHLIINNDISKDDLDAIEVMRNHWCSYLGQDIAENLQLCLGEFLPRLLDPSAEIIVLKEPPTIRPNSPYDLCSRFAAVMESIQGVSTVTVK
Procedure, shortened: as §1

Measured: log2 ratio of Biotin-Ahx-Ub-VS probe labelling

Cc1ccc(CN(CCO)C(=O)CCl)cc1
inactive: USP19 -0.37 | USP22 -0.0829 | USP24 -0.445 | USP25 -0.431 | USP28 -0.569
